# BAZ2B inh = blocks human BAZ2B; Potency, µM (titrated, usually from 114 µM), for inactives: at the highest dose activity change, negative = inhibition, actives largely listed as inhibitors; Q9UIF8; 4.4% of 360,000 active; AlphaScreen BAZ2B-H3K14Ac peptide displacement; further: on the % scale 0 is the no-effect control and ±100 the full control effect; nearly all actives have a fitted effect of over 60% in size
#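 Complex of BAZ2B and biotin-H3K14Ac (50 nM apiece) forms over 30 min at RT, then faces library compounds up to 110 uM for another 30 min; AlphaScreen beads added, 20 min dark incubation, luminescence read.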
# JMJD2A Tudor = inhibitors of human JMJD2A Tudor domain; O75164; AlphaScreen JMJD2A-Tudor / H3K4me3 peptide binding; 4.4% of 390,000 active; Potency, µM (top dose mostly 114 µM), for the others: top-dose activity change, negative = inhibition, most hits filed as inhibitors; further: on the % scale 0 is the no-effect control and ±100 the full control effect; nearly all actives have a fitted effect of over 50% in size
# Sfp inh = inhibitors of Bacillus subtilis Sfp phosphopantetheinyl transferase. Biochemical Sfp PPTase activity, qHTS. 3.5% of 310,000 active. Q9F4F7. Potency, µM, for the others: largest response in the series, negative = inhibition, hits mostly inhibitors. AID 1490;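 further: the enzyme is Sfp with the accession as filed and its product quenches rhodamine fluorescence; 0% = enzyme reaction without inhibitor and -100% = no enzyme wells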
#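 Fluorescence-quenching assay with 15 nM Sfp, 5 uM rhodamine-CoA and 12.5 uM BHQ-2-labelled ybbR peptide in pH 7.6 Hepes/MgCl2 buffer. Enzyme was pre-incubated with compound for 15 min at room temperature. Rate was taken from the 30-min fluorescence change (525/598 nm).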
# L3MBTL1 inh = inhibitors of human L3MBTL1 | Q9Y468 | AlphaScreen L3MBTL1–H3K9me1 peptide binding | Potency, µM (doses to about 57.1 µM), inactives show at the top dose activity, negative = inhibition, hits mostly inhibitors | 0.66% of 230,000 active; further: on the % scale 0 is the no-effect control and ±100 the full control effect; nearly all actives have a fitted effect of over 60% in size
#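 Read-out is AlphaScreen signal from streptavidin donor and nickel chelate acceptor beads (10 ug/mL final each) bridging L3MBTL1 (50 nM) and biotinylated K9-monomethylated H3(1-15) peptide (75 nM), after 30 min compound exposure at room temperature.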
# G9a inh = inhibitors of human histone lysine methyltransferase G9a | Potency, µM (top dose mostly 102 µM), inactives show at the highest dose activity, negative = inhibition, hits mostly inhibitors | G9a H3K9 monomethylation, AlphaScreen, 2 h | Q96KQ7 | 8.8% of 350,000 active; further: on the % scale 0 is the no-effect control and ±100 the full control effect; nearly all actives have a fitted effect of over 75% in size
#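 G9a (20 nM) was preincubated 15 min with compound, then reacted 2 h at room temperature with 500 nM biotin-H3K9 peptide and 20 µM SAM. Monomethyl-H3K9 detected by AlphaScreen using anti-H3K9me1 antibody.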
# HP1b chromo inh = HP1-beta chromodomain-methylated histone interaction inhibition; P83916; AlphaScreen HP1-beta / biotin-H3K9me3 peptide binding; Potency, µM (highest dose often 114 µM), inactives show top-dose activity change, negative = inhibition, actives largely listed as inhibitors; 0.56% of 390,000 active; further: nearly all actives have a fitted effect of over 70% in size
#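 HP1-beta protein (50 nM final) preincubated 30 min at room temperature with biotinylated H3(1-18)K9me3 peptide (50 nM) in PBS pH 7.4, 0.01% Tween-20, then compound added for 30 min. AlphaScreen streptavidin donor/nickel chelate acceptor beads (10 ug/mL final), 30 min dark, luminescence read.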
# Active calls of the source: *; ? = inconclusive; · = no result given; [ ] = another dose, or the depositor's remark. In the library only some 12% were active in any assay of this set; here they are far more common. The call rests on the fitted dose curve; in most records, active means well fitted curve in the direction sought with a large enough effect; inconclusive means small, poorly fitted or top-dose-only effect, or another doubt; inactive means no such curve, though single readings can be large; an effect the other way counts as inactive or inconclusive. Potency means the concentration at half of the fitted maximal effect.
SMILES,BAZ2B inh,JMJD2A Tudor,Sfp inh,L3MBTL1 inh,G9a inh,HP1b chromo inh
C#CCOc1ccc(/C=C2\SC(=S)N(Cc3cccnc3)C2=O)cc1,-9%,-11%,-40%,-19%,-4%[59 µM],15%
CCOC(=O)c1sc(NC(=O)c2cc(-c3ccc(C)cc3)nc3ccccc23)c(C#N)c1C,0%,79µM*,20µM*,-2%,5.6µM*,?
COC(=O)c1sccc1NC(=S)N1C(C)CCCC1C (stereo not given),8%,-8%,-3%,·,10µM*,41%
O=C(CSc1cccc[n+]1[O-])c1ccc(Cl)s1,-19%,3%,5%,4%,10µM*,36%
COc1ccc(CCn2c(=S)[nH]c(=O)c3c(C)cc(C)nc32)cc1OC,·,-3%,·,·,·,30%
CCc1ccc(N2CC(c3nnc(NC(=O)c4ccco4)s3)CC2=O)cc1 (stereo not given),-19%,-14%,·,·,14µM*,11%
COc1ccc2c(=O)cc(-c3ccccc3F)oc2c1,-13%,-4%,-7%,-4%,·,5%
COc1ccccc1N1CCN(CCCCCCOc2ccc(F)cc2)CC1,-37%,-34%,-4%,-4%,50µM*,1%
CCOc1cc(NC(C)=O)ccc1C(=O)OC,·,·,-1%,·,22%[59 µM],·
CCOCCCNC(=O)C1CCC(CNS(=O)(=O)c2ccc(NC(C)=O)cc2)CC1 (stereo not given),3%,-7%,·,·,-3%[59 µM],18%
Cn1c(=O)c2c(nc(N3CCOCC3)n2Cc2cccc(Br)c2)n(C)c1=O,-9%,0%,·,·,6%[59 µM],29%
COc1ccc(S(=O)(=O)N2CCN(C3CCN(Cc4ccccc4)CC3)CC2)cc1,·,-13%,14%,-1%,-4%[59 µM],-5%
CCOc1cc(C2C3=C(CCCC3=O)N(C)C3=C2C(=O)CCC3)cc(Cl)c1O,5%,5%,-3%,-13%,?,18%
O=S(=O)(Nc1ccc(N2CCOCC2)cc1)c1c(F)cc(F)cc1Br,-30%,-25%[57.1 µM],6%,·,40µM*,?
COc1ccc(-n2c(Cc3cccn3C)nnc2SCC(=O)Nc2ccc(C(C)=O)cc2)cc1,?,-25%,-13%,·,50µM*,10%
O=C1C(=O)N(Cc2ccccc2)C(c2cccc(O)c2)/C1=C(\O)c1ccc2c(c1)OCCO2 (stereo not given),56µM*,-11%,0%,·,45µM*,35%
Cc1cccc(NC(=O)Cn2nnc(C(=O)NCc3cccs3)c2N)c1,·,?,·,·,8%[59 µM],15%
CNc1n[nH]c(=S)s1,-24%,5µM*,35µM*,0%,3.5µM*,25µM*
COCCN(C(=O)c1ccc(OCC(C)C)cc1)c1c(N)n(Cc2ccccc2)c(=O)[nH]c1=O,-1%,-8%,·,3%,35µM*,12%
CCOC(=O)c1ccc(NC(=S)NC(=O)c2cncc(Br)c2)cc1,-3%,-1%,-27%,·,?,24%
CC(=O)C1=C(C)NC(SCC(=O)c2ccccc2)=C(C#N)C1c1ccco1 (stereo not given),12%,·,56µM*,-14%,?,·
CC(=O)Nc1cc(NC(C)=O)c(N=Nc2ccccc2)cc1C,-18%,-28%,-2%,·,10%,20%
Nc1c(C(=O)CSc2nnc(Cc3ccccc3)o2)c(=O)[nH]c(=O)n1C1CC1,-1%,-17%,·,-4%,3%[12.7 µM],16%
COc1ccc2cc(/C(C)=N/NC(=O)c3cc(-c4cccnc4)nc4ccccc34)ccc2c1,24%,-4%,-9%,30%,-3%[59 µM],44%
Cc1nc(S(=O)(=O)NC2CCCCC2)c(C#N)c(C)c1Cl,-24%,-2%[11.4 µM],7%,11%,79µM*,-13%
SMILES,BAZ2B inh,JMJD2A Tudor,Sfp inh,L3MBTL1 inh,G9a inh,HP1b chromo inh
CC1=Nc2ccccc2/C1=C/c1sc(=S)n(-c2cccc(C(=O)O)c2)c1O,?,?,5%,-7%,25µM*,?
Cc1ccc(-c2ccc(C(=O)NCc3ccc(Cl)cc3)o2)c2ccccc12,?,?,?,-3%,14µM*,-23%
Nc1cc2c(cc1Cl)-c1ccc([N+](=O)[O-])cc1C2=NO,·,-19%,·,·,·,8%
CCC(c1nnnn1Cc1ccccc1)N(Cc1ccccc1)Cc1cc2cc(C)ccc2[nH]c1=O (stereo not given),·,-11%[57.1 µM],·,·,·,-3%[57 µM]
CCCn1c(/C=N/Nc2nc3ccccc3[nH]2)nc2ccccc21,?,-34%,?,?,12%[59 µM],-17%
CCOc1ccc(NC(=O)CSc2nnc(Cc3cccn3C)n2-c2ccc(OC)cc2)cc1,?,?,0%,-6%,0%[12.7 µM],?
CCOc1ccccc1NC(=O)C(=O)Nc1ccc2nc3n(c(=O)c2c1)CCCCC3,-11%,-25%,·,·,-3%[59 µM],11%
COc1ccc(NC(=O)CN(C)C(=O)c2ccc(N3CCCCCC3)c([N+](=O)[O-])c2)cc1,-9%,?,·,-9%,50µM*,-24%
O=C1c2ccccc2-c2onc3c(Br)cc(NC4CCCCC4)c1c23,-25%,-34%,·,·,-33%[59 µM],-8%
O=C(O)CCN1C(=O)/C(=C/c2ccc(-c3nc4ccccc4s3)o2)SC1=S,3.5µM*,6.3µM*,-21%,-19%,?,?
Cc1cccc(CNc2ncncc2-c2ccccc2C(F)(F)F)c1,·,·,-29%,·,·,·
COc1ccc(C2C(C(=O)c3ccc(C)o3)=C(O)C(=O)N2Cc2cccnc2)cc1 (stereo not given),-17%,35µM*,-3%,·,50µM*,16%
COc1ccc(Br)cc1CN1CCN(c2ncccn2)CC1,·,22µM*,·,·,·,?
Cc1nn(C)c2c1c(C(F)(F)F)cc(=O)n2C(C)C(=O)N1CCN(c2ccccc2)CC1 (stereo not given),-12%,-29%,·,·,-9%[59 µM],54%
COc1ccc(C(=O)N/C(=C\c2cn(S(=O)(=O)N(C)C)c3ccccc23)C(=O)NCCCn2ccnc2)cc1,32µM*,?,13%,·,1%,22%
COc1ccc(O[C@H]2C=C[C@@H](c3ccccc3)O[C@H]2CO/N=C(/C)CCC(=O)OC[C@@H]2O[C@H](C#Cc3ccccc3)C=C[C@@H]2Oc2ccc(C)cc2)cc1,·,·,5%,·,·,·
O=C1CC[C@H](C(=O)N[C@@H]2C[C@H]2c2ccccc2)N1,·,·,6%,·,0%[12.7 µM],·
N=C(N)SCc1nc2ccccc2c(=O)n1-c1ccccc1,-28%,?,50µM*,10%,45µM*,-20%
Oc1ccc(/C=N/n2c(-c3ccccc3)n[nH]c2=S)cc1Br,-34%,8.9µM*,-26%,-6%,0.89µM*,9%
CCc1c(C)sc(NC(=O)Cn2nc(C)c([N+](=O)[O-])c2C)c1C(N)=O,-31%,-19%,11µM*,2%,3.5µM*,?

# Screening results deposited in PubChem by National Center for Advancing Translational Sciences (NCATS).
